# ChEMBL document CHEMBL2218924, “A broad activity screen in support of a chemogenomic map for kinase signalling research and drug discovery” (Biochem J, 2013)
# Columns and labels:
# [1] = target: Serine/threonine-protein kinase PLK3 (Homo sapiens) (UniProt Q9H4B4); conditions: at 1 µM
# [2] = target: Serine/threonine-protein kinase PLK3 (Homo sapiens) (UniProt Q9H4B4); conditions: at 10 µM
# [3] = target: T1, cAMP-dependent protein kinase catalytic subunit PRKX (Homo sapiens) (UniProt P51817); conditions: at 1 µM
# T1 sequence (whole entry): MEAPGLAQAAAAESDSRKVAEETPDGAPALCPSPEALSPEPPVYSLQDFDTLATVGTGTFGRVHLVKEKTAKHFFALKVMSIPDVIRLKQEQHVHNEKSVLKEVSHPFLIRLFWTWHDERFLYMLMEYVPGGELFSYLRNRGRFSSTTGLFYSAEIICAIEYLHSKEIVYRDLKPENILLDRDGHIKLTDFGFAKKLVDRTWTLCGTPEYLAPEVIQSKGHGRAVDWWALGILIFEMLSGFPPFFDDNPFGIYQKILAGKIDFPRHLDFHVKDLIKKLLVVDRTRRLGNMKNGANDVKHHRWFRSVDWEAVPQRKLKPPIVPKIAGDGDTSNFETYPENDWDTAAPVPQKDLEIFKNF
# [4] = target: T1, cAMP-dependent protein kinase catalytic subunit PRKX (Homo sapiens); conditions: at 10 µM
# [5] = target: Protein-tyrosine kinase 2-beta (Homo sapiens) (UniProt Q14289); conditions: at 1 µM
# [6] = target: Protein-tyrosine kinase 2-beta (Homo sapiens) (UniProt Q14289); conditions: at 10 µM
# [7] = target: Receptor-interacting serine/threonine-protein kinase 2 (Homo sapiens) (UniProt O43353); conditions: at 1 µM
# [8] = target: Receptor-interacting serine/threonine-protein kinase 2 (Homo sapiens) (UniProt O43353); conditions: at 10 µM
# [9] = target: Rho-associated protein kinase 1 (Homo sapiens) (UniProt Q13464); conditions: at 1 µM
# [10] = target: Rho-associated protein kinase 1 (Homo sapiens) (UniProt Q13464); conditions: at 10 µM
# [11] = target: Rho-associated protein kinase 2 (Homo sapiens) (UniProt O75116); conditions: at 1 µM
# [12] = target: Rho-associated protein kinase 2 (Homo sapiens) (UniProt O75116); conditions: at 10 µM
# [13] = target: Proto-oncogene tyrosine-protein kinase receptor Ret (Homo sapiens) (UniProt P07949); conditions: at 1 µM
# [14] = target: Proto-oncogene tyrosine-protein kinase receptor Ret (Homo sapiens) (UniProt P07949); conditions: at 10 µM
# [15] = target: Macrophage-stimulating protein receptor (Homo sapiens) (UniProt Q04912); conditions: at 1 µM
# [16] = target: Macrophage-stimulating protein receptor (Homo sapiens) (UniProt Q04912); conditions: at 10 µM
# [17] = target: Proto-oncogene tyrosine-protein kinase ROS (Homo sapiens) (UniProt P08922); conditions: at 1 µM
# [18] = target: Proto-oncogene tyrosine-protein kinase ROS (Homo sapiens) (UniProt P08922); conditions: at 10 µM
# [19] = target: T2, Tyrosine-protein kinase receptor TYRO3 (Homo sapiens) (UniProt Q06418); conditions: at 1 µM
# T2 sequence (whole entry): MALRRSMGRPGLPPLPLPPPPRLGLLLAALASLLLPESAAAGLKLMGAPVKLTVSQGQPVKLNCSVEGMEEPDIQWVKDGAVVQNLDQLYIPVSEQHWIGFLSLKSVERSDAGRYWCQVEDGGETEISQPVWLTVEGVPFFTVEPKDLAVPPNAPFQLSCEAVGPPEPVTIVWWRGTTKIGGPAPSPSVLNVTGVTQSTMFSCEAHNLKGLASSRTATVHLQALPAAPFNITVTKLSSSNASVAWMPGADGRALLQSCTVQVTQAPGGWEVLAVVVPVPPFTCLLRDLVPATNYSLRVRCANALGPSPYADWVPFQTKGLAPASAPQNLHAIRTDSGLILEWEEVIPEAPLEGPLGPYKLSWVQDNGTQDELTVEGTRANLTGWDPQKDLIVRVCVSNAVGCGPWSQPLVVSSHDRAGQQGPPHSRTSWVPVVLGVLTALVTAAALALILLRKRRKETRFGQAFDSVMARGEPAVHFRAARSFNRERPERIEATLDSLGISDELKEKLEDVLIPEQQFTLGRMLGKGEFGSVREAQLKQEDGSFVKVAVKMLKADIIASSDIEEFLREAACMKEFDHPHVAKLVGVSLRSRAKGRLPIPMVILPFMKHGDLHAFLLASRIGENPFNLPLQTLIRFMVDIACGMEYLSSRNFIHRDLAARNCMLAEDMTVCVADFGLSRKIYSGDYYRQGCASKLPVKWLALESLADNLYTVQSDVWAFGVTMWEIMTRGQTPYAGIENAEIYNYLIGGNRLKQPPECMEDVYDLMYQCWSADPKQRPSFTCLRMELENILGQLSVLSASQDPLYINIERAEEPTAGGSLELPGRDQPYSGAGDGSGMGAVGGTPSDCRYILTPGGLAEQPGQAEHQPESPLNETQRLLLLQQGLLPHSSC
# [20] = target: T2, Tyrosine-protein kinase receptor TYRO3 (Homo sapiens); conditions: at 10 µM
# Chain of Proto-oncogene tyrosine-protein kinase receptor Ret (Homo sapiens) (P07949 whole entry): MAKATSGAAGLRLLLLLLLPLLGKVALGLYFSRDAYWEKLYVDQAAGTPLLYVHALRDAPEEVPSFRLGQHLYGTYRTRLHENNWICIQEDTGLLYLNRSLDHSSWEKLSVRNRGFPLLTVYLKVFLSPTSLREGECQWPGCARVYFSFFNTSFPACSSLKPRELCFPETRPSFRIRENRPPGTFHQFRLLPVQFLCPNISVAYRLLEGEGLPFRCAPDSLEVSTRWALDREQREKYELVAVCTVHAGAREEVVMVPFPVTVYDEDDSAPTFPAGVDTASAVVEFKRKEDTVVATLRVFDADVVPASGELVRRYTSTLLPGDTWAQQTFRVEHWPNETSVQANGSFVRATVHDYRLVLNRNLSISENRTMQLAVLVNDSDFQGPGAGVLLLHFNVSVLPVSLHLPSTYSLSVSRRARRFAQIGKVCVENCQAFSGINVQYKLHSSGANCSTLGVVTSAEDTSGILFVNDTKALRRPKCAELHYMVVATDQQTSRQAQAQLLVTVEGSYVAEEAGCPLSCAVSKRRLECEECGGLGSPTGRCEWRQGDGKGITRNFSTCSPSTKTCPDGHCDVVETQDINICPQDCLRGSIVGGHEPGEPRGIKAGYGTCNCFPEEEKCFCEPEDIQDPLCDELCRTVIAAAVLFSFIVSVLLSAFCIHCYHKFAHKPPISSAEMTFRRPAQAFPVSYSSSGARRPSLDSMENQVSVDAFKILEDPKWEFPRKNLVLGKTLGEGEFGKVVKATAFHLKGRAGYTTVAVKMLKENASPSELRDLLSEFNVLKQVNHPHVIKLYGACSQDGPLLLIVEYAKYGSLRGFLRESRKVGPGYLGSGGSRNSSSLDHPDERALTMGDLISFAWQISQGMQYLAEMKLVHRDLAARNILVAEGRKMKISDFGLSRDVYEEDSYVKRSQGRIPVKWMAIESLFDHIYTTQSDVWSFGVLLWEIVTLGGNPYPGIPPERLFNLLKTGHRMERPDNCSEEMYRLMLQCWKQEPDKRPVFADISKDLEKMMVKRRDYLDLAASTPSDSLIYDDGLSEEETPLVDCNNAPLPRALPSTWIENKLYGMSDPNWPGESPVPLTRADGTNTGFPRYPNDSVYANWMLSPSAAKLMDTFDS
# Chain of Receptor-interacting serine/threonine-protein kinase 2 (Homo sapiens) (O43353 whole entry): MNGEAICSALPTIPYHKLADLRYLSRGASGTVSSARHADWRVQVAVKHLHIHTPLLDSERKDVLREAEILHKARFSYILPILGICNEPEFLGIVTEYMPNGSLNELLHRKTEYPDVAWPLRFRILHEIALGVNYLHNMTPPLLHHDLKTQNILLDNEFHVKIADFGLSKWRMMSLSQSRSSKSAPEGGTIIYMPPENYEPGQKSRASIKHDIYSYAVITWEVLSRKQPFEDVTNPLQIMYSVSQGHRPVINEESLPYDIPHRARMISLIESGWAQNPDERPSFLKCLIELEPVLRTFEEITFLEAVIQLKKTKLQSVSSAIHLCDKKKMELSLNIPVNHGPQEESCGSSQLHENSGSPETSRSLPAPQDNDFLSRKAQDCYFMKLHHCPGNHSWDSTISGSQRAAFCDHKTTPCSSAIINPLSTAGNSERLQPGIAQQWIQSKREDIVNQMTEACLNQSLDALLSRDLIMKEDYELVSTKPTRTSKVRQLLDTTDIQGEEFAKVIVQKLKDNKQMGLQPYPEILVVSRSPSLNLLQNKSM
# Chain of Protein-tyrosine kinase 2-beta (Homo sapiens) (Q14289 whole entry, looked up): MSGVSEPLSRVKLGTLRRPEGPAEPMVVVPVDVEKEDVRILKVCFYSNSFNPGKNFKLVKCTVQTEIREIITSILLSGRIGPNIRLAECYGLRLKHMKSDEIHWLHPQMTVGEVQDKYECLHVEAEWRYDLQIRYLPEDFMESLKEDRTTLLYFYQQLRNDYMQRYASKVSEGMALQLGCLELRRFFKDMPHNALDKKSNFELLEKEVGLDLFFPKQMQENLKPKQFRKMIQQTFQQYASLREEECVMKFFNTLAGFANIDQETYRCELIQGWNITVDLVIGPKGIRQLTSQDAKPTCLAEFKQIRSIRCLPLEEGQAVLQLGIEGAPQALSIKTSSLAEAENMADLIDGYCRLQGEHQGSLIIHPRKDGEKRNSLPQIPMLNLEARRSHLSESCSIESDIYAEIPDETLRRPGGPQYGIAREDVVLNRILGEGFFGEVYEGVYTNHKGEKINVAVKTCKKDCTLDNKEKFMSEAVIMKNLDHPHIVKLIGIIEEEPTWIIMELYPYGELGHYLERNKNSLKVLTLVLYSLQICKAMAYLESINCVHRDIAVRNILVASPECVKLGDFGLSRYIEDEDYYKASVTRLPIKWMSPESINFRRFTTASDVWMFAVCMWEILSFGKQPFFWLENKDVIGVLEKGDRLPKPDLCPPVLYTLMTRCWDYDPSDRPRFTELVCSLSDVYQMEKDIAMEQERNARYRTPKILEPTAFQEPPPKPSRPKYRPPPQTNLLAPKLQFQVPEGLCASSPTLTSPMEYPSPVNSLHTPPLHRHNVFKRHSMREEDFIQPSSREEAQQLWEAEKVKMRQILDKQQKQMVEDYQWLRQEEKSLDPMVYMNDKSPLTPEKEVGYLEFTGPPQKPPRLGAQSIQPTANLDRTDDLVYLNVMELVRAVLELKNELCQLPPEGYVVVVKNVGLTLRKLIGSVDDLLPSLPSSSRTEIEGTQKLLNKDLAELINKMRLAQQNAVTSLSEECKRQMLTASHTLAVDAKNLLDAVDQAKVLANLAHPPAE
# Chain of Macrophage-stimulating protein receptor (Homo sapiens) (Q04912 25-304 limits assumed): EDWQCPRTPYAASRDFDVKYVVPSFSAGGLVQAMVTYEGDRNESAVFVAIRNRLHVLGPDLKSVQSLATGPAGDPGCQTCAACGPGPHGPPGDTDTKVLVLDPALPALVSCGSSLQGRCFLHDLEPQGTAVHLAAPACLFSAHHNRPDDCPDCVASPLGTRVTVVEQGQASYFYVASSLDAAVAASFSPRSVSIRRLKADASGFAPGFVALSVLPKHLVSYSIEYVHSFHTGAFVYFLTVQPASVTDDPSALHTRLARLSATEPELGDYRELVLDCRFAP
# Chain of Macrophage-stimulating protein receptor (Homo sapiens) (Q04912 310-1400 limits assumed): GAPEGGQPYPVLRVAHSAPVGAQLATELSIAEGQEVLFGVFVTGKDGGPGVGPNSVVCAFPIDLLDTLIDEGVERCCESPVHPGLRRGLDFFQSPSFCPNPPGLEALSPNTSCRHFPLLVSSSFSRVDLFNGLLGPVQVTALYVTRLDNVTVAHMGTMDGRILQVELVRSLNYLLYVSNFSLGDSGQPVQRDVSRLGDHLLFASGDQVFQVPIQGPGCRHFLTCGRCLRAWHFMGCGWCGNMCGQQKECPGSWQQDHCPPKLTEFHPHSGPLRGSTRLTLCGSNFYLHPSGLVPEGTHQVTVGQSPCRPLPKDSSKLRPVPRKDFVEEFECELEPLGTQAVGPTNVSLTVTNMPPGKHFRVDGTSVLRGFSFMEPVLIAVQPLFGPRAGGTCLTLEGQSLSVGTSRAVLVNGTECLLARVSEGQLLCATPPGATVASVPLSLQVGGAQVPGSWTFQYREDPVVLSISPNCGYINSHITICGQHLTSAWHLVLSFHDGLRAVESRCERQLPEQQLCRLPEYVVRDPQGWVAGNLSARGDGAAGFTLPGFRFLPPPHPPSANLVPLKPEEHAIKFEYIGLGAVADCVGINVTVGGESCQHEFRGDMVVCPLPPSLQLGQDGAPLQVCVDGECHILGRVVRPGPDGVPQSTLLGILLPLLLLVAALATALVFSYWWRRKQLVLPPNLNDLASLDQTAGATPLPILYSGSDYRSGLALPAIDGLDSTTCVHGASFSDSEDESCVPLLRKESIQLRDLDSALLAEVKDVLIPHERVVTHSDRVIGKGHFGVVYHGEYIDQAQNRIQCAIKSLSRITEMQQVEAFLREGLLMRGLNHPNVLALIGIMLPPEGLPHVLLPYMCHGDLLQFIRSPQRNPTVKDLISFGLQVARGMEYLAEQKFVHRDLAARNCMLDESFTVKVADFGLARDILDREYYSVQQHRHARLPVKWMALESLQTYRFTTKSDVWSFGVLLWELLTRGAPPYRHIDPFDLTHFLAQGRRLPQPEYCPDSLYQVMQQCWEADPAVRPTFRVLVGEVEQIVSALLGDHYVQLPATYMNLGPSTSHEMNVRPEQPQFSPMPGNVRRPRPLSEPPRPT
# Chain of Serine/threonine-protein kinase PLK3 (Homo sapiens) (Q9H4B4 whole entry, looked up): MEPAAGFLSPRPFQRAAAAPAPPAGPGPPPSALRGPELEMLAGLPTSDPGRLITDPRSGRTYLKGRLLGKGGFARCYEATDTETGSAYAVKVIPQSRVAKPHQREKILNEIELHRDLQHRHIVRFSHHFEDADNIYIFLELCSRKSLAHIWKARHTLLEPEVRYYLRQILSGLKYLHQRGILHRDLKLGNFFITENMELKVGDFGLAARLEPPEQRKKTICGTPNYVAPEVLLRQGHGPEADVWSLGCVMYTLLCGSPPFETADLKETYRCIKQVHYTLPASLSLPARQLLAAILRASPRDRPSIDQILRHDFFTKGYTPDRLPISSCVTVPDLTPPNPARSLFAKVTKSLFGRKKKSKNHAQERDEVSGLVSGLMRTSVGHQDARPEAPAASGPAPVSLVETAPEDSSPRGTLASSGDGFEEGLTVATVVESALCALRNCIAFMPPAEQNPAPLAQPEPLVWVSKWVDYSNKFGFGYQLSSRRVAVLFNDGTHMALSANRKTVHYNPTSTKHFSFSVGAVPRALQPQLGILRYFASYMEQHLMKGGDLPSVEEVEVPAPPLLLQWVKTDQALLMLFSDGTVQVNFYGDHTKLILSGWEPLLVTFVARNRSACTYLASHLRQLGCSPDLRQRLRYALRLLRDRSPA
SMILES,residual activity [1],residual activity [2] [%],residual activity [3] [%],residual activity [4] [%],residual activity [5] [%],residual activity [6] [%],residual activity [7] [%],residual activity [8] [%],residual activity [9] [%],residual activity [10] [%],residual activity [11] [%],residual activity [12] [%],residual activity [13] [%],residual activity [14] [%],residual activity [15] [%],residual activity [16] [%],residual activity [17] [%],residual activity [18] [%],residual activity [19] [%],residual activity [20] [%]
O=C1NC(=O)c2c1c1c3ccccc3[nH]c1c1[nH]c3cc(Br)ccc3c21,96% (inactive),83,85,77,71,84,92,93,112,93,93,89,91,77,79,83,102,96,110,98
Nc1n[nH]c2nnc(-c3c(-c4ccccc4)nn4ccccc34)cc12,97% (inactive),99,92,74,95,72,88,78,106,105,84,90,108,58,66,42,91,80,102,99
Cn1cc(/C=C2\C(=O)Nc3ccc(S(N)(=O)=O)cc32)c2ccccc21,100% (inactive),99,88,59,22,5,52,51,92,87,37,13,1,1,94,82,98,109,67,53
COc1ccc(S(=O)(=O)N(CCO)c2ccccc2CN(C)C/C=C/c2ccc(Cl)cc2)cc1,87% (inactive),96,88,51,109,96,92,91,134,124,100,91,105,87,90,88,105,87,113,112
Cn1cnc2cc3c(Nc4cccc(Br)c4)ncnc3cc21,95% (inactive),92,108,110,119,77,26,20,104,110,93,81,66,65,88,64,91,98,59,53
CC[n+]1c(/C=C/N(C)c2ccccc2)n(-c2ccccc2)c2ccc(-c3nc4ccccc4s3)cc21,99% (inactive),103,108,63,139,83,93,88,110,102,103,93,96,100,97,57,105,102,99,72
CCOc1cc2ncnc(Nc3cccc(Br)c3)c2cc1OCC,87% (inactive),100,98,78,110,58,24,12,94,95,91,70,30,1,101,57,103,100,51,16
Nc1ccc2ncnc(NCCc3ccc(Oc4ccccc4)cc3)c2c1,102% (inactive),96,109,58,88,72,102,88,106,100,110,94,76,55,82,70,107,100,113,100
Ic1cccc(CSc2nnc(-c3ccncc3)o2)c1,87% (inactive),94,57,71,103,101,82,78,113,98,68,58,93,74,81,78,93,75,112,94
Oc1ccc(Nc2nc(-c3ccc(Cl)cc3)cs2)cc1,100% (inactive),94,78,118,109,106,107,89,122,121,100,102,97,87,95,106,110,97,97,96
CC(C)n1cnc2c(NCc3ccccc3)nc(NCCCO)nc21,98% (inactive),95,130,88,102,83,69,51,109,100,94,90,96,92,88,92,96,93,105,101
O=Nc1c(-c2c(O)[nH]c3ccccc23)[nH]c2ccccc12,96% (inactive),91,48,33,14,2,60,27,108,92,85,82,1,0,86,71,105,88,62,15
CCC(=O)Nc1ccc2ncnc(Nc3cccc(Br)c3)c2c1,89% (inactive),86,89,94,126,95,50,32,115,120,89,88,86,103,90,70,92,98,90,93
